# Source: PubChem (National Center for Advancing Translational Sciences (NCATS))
# Most compounds without a hit are left out; they make up all but 18% or so of the library.
# DT40 TDP1 CPT: DT40-hTDP1 cell growth loss with CPT; hit rate 12% among 420,000; chicken DT40 Tdp1-/-;hTDP1 cells + 20 nM CPT, ATP luminescence, 48 h; Potency, µM (highest dose often 46.2 µM), inactives show at the highest dose activity change, negative = growth inhibition, actives largely listed as inhibitors; also: potency is read from the fitted curve at half-maximal effect; nearly all actives have a fitted effect of over 55% in size
#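 Chicken DT40 Tdp1-/- cells stably complemented with human TDP1 were seeded at 400 cells/well in medium containing 20 nM camptothecin, exposed to pin-transferred compounds, and grown at 37 °C for at least 48 hr. Viability was read as ATP luminescence.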
# IL1B secr inh: blocks inflammasome-driven IL-1 beta release | THP-1 LPS/ATP IL-1B secretion, AlphaLISA, 16 h; hits give low values | activity change, % at 57.5 µM | hit rate 4.7% among 360,000; in the data active = activity change below about -50%; inconclusive = mostly about -30% to -49%
#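 Secreted IL-1B measured by AlphaLISA bead assay after 16 h compound exposure of THP-1 cells; compounds (final up to 57.5 uM) added 1 h before LPS (250 ng/mL) and ATP (1.25 mM) stimulation; lower signal means less secretion.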
# TDP1 cell noCPT: qHTS for Inhibitors of human tyrosyl-DNA phosphodiesterase 1 (TDP1): qHTS in cells in absence of CPT | Potency, µM (doses to about 46.2 µM), inactives show at the top dose activity change, negative = growth inhibition, usual class: inhibitors | DT40 Tdp1-/- hTDP1 cells, no CPT, ATP luminescence, 48 h | hit rate 15% among 420,000; also: potency is read from the fitted curve at half-maximal effect; nearly all actives have a fitted effect of over 55% in size
#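 Stably hTDP1-transfected Tdp1-null chicken DT40 cells were treated with library compounds minus camptothecin and grown for at least 48 hr at 37 °C, after which cellular ATP was quantified by luminescence.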
# VP16 counter: counter-screen for ROR gamma inhibitors: Gal4-VP16 reporter | AID 2546 | hit rate 3.5% among 310,000 | Drosophila S2 Gal4-VP16 UAS-luciferase, luminescence, 20 h | Potency, µM (doses to about 53.6 µM), for the others: at the highest dose activity, negative = inhibition, hits mostly inhibitors;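 also: Gal4-VP16 expression switched on by copper sulfate through the metallothionein promoter; potency is read from the fitted curve at half-maximal effect; nearly all actives have a fitted effect of over 50% in size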
# RORg inh: ROR gamma (mouse) transcription inhibition; hit rate 5.4% among 310,000; Drosophila S2 Gal4-RORgamma UAS-luciferase reporter, 20 h; P51450; Potency, µM (series often up to 53.6 µM), without a hit: top-dose activity change, negative = inhibition, hits mostly inhibitors; AID 2551; also: potency is read from the fitted curve at half-maximal effect; nearly all actives have a fitted effect of over 60% in size
# Target sequence (P51450 whole entry, looked up, the tested form may be a part): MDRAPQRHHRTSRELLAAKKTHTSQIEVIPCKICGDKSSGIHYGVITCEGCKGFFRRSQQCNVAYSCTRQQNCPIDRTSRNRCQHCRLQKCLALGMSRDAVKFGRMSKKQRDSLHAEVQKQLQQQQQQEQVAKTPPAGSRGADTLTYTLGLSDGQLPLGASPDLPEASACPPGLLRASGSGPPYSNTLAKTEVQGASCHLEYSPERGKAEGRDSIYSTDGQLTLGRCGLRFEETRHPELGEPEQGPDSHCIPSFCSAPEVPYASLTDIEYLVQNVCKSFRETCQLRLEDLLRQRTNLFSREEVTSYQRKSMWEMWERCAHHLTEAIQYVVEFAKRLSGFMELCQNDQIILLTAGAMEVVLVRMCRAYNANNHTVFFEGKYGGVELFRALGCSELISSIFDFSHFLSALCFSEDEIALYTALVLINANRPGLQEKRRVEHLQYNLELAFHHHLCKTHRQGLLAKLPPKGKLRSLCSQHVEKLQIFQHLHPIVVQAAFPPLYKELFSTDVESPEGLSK
#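 Drosophila Schneider cells stably carrying a metallothionein-driven Gal4 DBD–ROR gamma fusion and a UAS-Photinus luciferase reporter were exposed to compound for 1 hr, then induced with copper sulfate (700 uM final) for 20 hr at ambient temperature before luminescence reading.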
# LDHA block: inhibitors of human lactate dehydrogenase A; AID 1347041; hit rate 0.15% among 480,000; purified LDHA, NADH/diaphorase-resazurin fluorescence; hits give low values; activity change, % (values are at about 110 or 230 µM); in the data active = activity change below about -30%; inconclusive = mostly about -25% to -30%;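 also: plate controls were DMSO wells for no effect and wells without enzyme for full effect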
#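 Remaining NADH was detected by diaphorase (0.133 mg/mL) converting 37 µM resazurin to fluorescent resorufin, read at 0 and 20 minutes. The preceding 5-minute room-temperature reaction used 2 nM LDHA, 0.2 mM sodium pyruvate and 0.06 mM NADH at pH 7.4.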
# Active calls of the source: *; ? = inconclusive; · = no result shown; ! = a repeat was not active; [ ] = dose if it differs, or a comment. Unless noted, calls follow the shape of the dose curve; as a rule, active = well fitted curve in the direction sought with a large enough effect; inconclusive = small, poorly fitted or top-dose-only effect, or another doubt; inactive = no such curve, though single readings can be large; an effect the other way counts as inactive or inconclusive. Unless noted, % is scaled to controls: 0 for no effect and ±100 for the full control effect.
SMILES,DT40 TDP1 CPT,IL1B secr inh,TDP1 cell noCPT,VP16 counter,RORg inh,LDHA block
O=C(Nc1ncc(Cc2ccccc2)s1)C1CC(=O)N(Cc2ccco2)C1 (stereo unspecified),·,·,·,·,·,1.2
COC(=O)CC1Oc2ccc(Cl)cc2-n2cc(-c3ccc(C)cc3)nc21 (stereo unspecified),9.2µM*,·,6.51µM*,·,·,-2.1
CCOC(=O)c1c(NC(=O)CSc2nnc(Cc3ccccc3)o2)sc(C)c1C,?,10.8,?,1.0%,?,-1.2
COc1ccc(NC(=O)NCc2cccn2Cc2cccc(F)c2)cc1OC,·,·,·,·,·,-20.0
O=C(c1cccc(S(=O)(=O)N2CCCC2)c1)N1CCN(c2ncccn2)CC1,21.4%,10.8,-26.8%,2.0%,22.2%,-6.9
Cc1c2cnn(CC(=O)Nc3ccc(F)cc3F)c(=O)c2c(C)n1Cc1cccc(Cl)c1,-26.3%,·,?,·,·,-7.9
Cc1cc2oc(=O)cc(CN3CCN(Cc4ccccc4)CC3)c2cc1O,8.2µM*,6.3,7.31µM*,-9.5%,23.7%,-2.1
c1ccc(-c2nc(CN3CCCC3c3ccsc3)co2)cc1 (stereo unspecified),·,·,·,·,·,0.1
CCC(=O)Nc1c(C(=O)Nc2ccc(F)cc2)oc2ccccc12,·,·,·,·,·,1.7
O=C(COC(=O)c1cnc(Cl)c(Cl)c1)NC1CCCC1,-2.3%,?,-22.6%,·,·,-7.9
Cc1[nH]c2ccc(C(=O)OC(C)C(=O)NCc3ccccc3)cc2c1C (stereo unspecified),13µM*,-56.5*,6.51µM*,·,·,-6.5
O=C1CC2(C(=O)Nc3ccccc32)c2sc(C(=O)O)c(-c3ccc(Cl)cc3)c2N1 (stereo unspecified),·,·,·,·,·,1.3
COc1ccc(/C=C2\OC(=O)c3ccccc32)cc1OC,·,·,·,·,·,24.0
Cc1cc(C(=O)N(Cc2nnc(-c3ccc(Cl)cc3)o2)C(C)C)c2ccccc2n1,?,0.0,14.6µM*,·,·,-6.9
CCCCC(=O)N1CCN(c2nc3ccc(F)cc3s2)CC1,?,-2.4,8.2µM*,?,-28.3%,-2.4
O=c1cc(CN2CCN(CCO)CC2)c2cc(O)c(-c3ccccc3)cc2o1,·,·,·,·,·,7.4
Cc1cc2nc(/C(C#N)=C\c3ccc(OCC(C)C)cc3)[nH]c2cc1C,·,·,·,·,·,9.1
COc1ccc(CNC(=O)Cc2c(C)c3c(OC)cc(C)cc3oc2=O)cc1,·,·,·,·,·,15.5
COC(=O)CCOc1ccc(S(=O)(=O)Nc2ccc(C)cc2F)cc1,·,·,·,·,·,0.2
CCC(C)(C)NCc1cc(=O)oc2c(C)c(O)ccc12,·,·,·,·,·,2.2
COc1ccc(OCC(=O)Nc2cccc(-c3nc4cc(C)ccc4o3)c2C)cc1,·,·,·,·,·,11.2
Cc1ccc(-c2nn(CCC(=O)NCc3ccccc3)c(=O)c3ccccc23)cc1,·,·,·,·,·,4.1
CCOC(=O)c1sc2nc(C(C)N3CCC(C)CC3)[nH]c(=O)c2c1C (stereo unspecified),·,·,·,·,·,-17.5
COc1ccc(/C=C2/CC/C(=C\c3ccc(OC)c(OC)c3OC)C2=O)c(OC)c1OC,?,-21.8,8.2µM*,-17.2%,1.5%,-0.4
COc1cc(C(O)c2nc(-c3ccc(C)c(C)c3)cs2)ccc1F (stereo unspecified),?,-3.8,?,·,·,0.2
SMILES,DT40 TDP1 CPT,IL1B secr inh,TDP1 cell noCPT,VP16 counter,RORg inh,LDHA block
O=C(NCC1(N2CCOCC2)CCCCC1)c1nn(-c2ccccc2)c(=O)c2ccccc12,·,·,·,·,·,5.7
Cc1ccc(C)c(NS(=O)(=O)c2ccc(-c3cnc(C4CC4)o3)cc2)c1,0.0058µM*,51.0,0.0052µM*,-11.5%,?,1.3
COc1cccc(C(=O)C2CCCN(CC3=Cc4cc(OC)ccc4OC3)C2)c1 (stereo unspecified),?,-89.3*,-23.7%,-4.4%,31.7%,1.2
COC(=O)[C@@]12C[C@@H](CC(=O)NCc3ccc(C)o3)C(=O)N(CCc3ccc(OC)c(OC)c3)C1=CCC(C)(C)C2,9.2µM*,?,8.2µM*,·,·,4.6
CC(C)c1ccc(N=C2N=C(N)c3ccccc32)cc1,?,-96.0*,?,4.6%,-7.2%,-11.3
COCc1c(C(=O)N2CCN(c3ncccn3)CC2)oc2ccccc12,14.6µM*,10.1,?,·,·,-1.5
Cc1cc(C)c2cc(CN(CCCN(C)C)C(=S)NCc3ccccc3)c(=O)[nH]c2c1,20.6µM*,-73.3*,?,?,?,-5.7
COc1ccc(OC)c(N/C(=N\c2nc(C)cc(C)n2)NC(=O)c2ccco2)c1,·,·,·,-3.5%,11.6%,·
COc1cc(NC(=O)c2cnc(N)o2)cc(C(=O)Nc2cccc(C(F)(F)F)c2)c1,20.6µM*!,-21.3,13µM*!,?,?,-1.1
c1ccc(-c2cn3nc(-c4ccccc4)c(-c4ccccc4)nc3n2)cc1,?,-55.3*,?,-3.0%,22.4µM*,0.7
COCc1c(C(=O)N2CCN(Cc3c(F)cccc3Cl)CC2)oc2ccccc12,?,-29.3,20.6µM*,5.2%,42.6%,2.4
COc1ccc(NC(=O)CC2C(=O)N(c3ccc(OC)cc3)C(=O)N2CCC2=CCCCC2)cc1 (stereo unspecified),?,·,?,·,·,-2.3
CCc1nc2ccccc2n1Cc1ccccc1F,?,25.3,?,-20.4%[10 µM],10µM*,-2.7
O=C1c2oc3ccccc3c(=O)c2C(c2cccs2)N1CCCN1CCOCC1 (stereo unspecified),18.4µM*,5.5,-26.7%,4.1%,12.3%,3.2
COCc1c(C(=O)N(C)Cc2ccccc2N2CCCC2)oc2ccccc12,?,-15.6,23.1µM*,·,·,-8.9
CSC1=C(C#N)C(=O)NC(c2ccccc2O)S1 (stereo unspecified),-16.2%,0.9,-19.3%,7.6%,-0.3%,-1.7
CCOc1ccc(OCCCC(=O)NNC(=O)c2ccncc2)cc1,10.4%,7.5,4.3%,·,·,-11.5
COC(=O)c1ccc(C(=O)OC)c(NC(=S)N2CCCCC2C)c1 (stereo unspecified),-29.2%,-9.3,?,?,15.8µM*,2.9
CCCCCc1cc(O)c2c(C)cc(=O)oc2c1,23.1µM*,-25.2,16.4µM*,11.2µM*,3.16µM*,0.1
